According to PubChem BioAssay (Tox21):
Values without a mark were called inactive. Records with an inconclusive call do not appear. Entries that show only a call come without a potency. The source made the active and inactive calls. Unless noted, the call rests on the fitted dose curve; in most records, active means well fitted curve in the direction sought with a large enough effect in the repeat runs; inconclusive means weak or mixed curves; inactive means no such curve, though single readings can be large; an effect the other way counts as inactive or inconclusive.

Assays:
[1] = qHTS assay to identify small molecule antagonists of the glucocorticoid receptor (GR) signaling pathway - cell viability counter screen (AID 720693); further: nearly all actives have a fitted effect of over 55% in size
[2] = qHTS assay for identifying genotoxic compounds that show differential cytotoxicity against isogenic chicken DT40 cell lines with known DNA damage response pathways - wild type cell line (AID 743012); further: nearly all actives have a fitted effect of over 60% in size; further: potency means the concentration at half of the fitted maximal effect
In short: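 Luminescent ATP viability signal (CellTiter-Glo, 30 min RT) recorded after wild type DT40 cells were incubated with compounds for 40 h at 37 C/5% CO2.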

[3] = qHTS assay for identifying genotoxic compounds that show differential cytotoxicity against isogenic chicken DT40 cell lines with known DNA damage response pathways - Rad54/Ku70 mutant cell line (AID 743015); further: nearly all actives have a fitted effect of over 60% in size; further: potency means the concentration at half of the fitted maximal effect
[4] = qHTS assay to identify small molecule antagonists of the androgen receptor (AR) signaling pathway - cell viability counter screen (AID 743033; further: nearly all actives have a fitted effect of over 45% in size)
[5] = qHTS assay to identify small molecule antagonists of the androgen receptor (AR) signaling pathway using the MDA cell line - cell viability counter screen (AID 743041; further: nearly all actives have a fitted effect of over 45% in size)
In short: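 Viability read by CellTiter-Fluor fluorescence in the same wells as the antagonist screen, added after 15.5 h of a 16 h, 37C exposure. Human breast carcinoma MDA-kb2 AR-luc cells, compounds co-dosed with agonist R1881.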

[6] = qHTS assay to identify small molecule antagonists of the thyroid receptor (TR) signaling pathway - cell viability counter screen (AID 743064); further: nearly all actives have a fitted effect of over 50% in size
In short: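 CellTiter-Fluor readout, 30 min at 37 °C/5% CO2, following 23.5 h incubation of GH3.TRE-Luc cells with test compound and 1 nM T3 (final).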

[7] = qHTS assay to identify small molecule antagonists of the thyroid receptor (TR) signaling pathway (AID 743065); further: nearly all actives have a fitted effect of over 55% in size
In short: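 Antagonism measured as loss of luciferase signal in GH3 cells stably carrying a TRE-luciferase reporter, co-treated with compound and T3 (1 nM final) for 23.5 h at 37 C. Viability was read in the same well by CellTiter-Fluor.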

[8] = tested on: thyroid hormone receptor (rat, GH3 cells); assay: qHTS assay to identify small molecule agonists of the thyroid receptor (TR) signaling pathway (AID 743066; calls by dose curve)
[9] = qHTS assay to identify small molecule antagonists of the estrogen receptor alpha (ER-alpha) signaling pathway - cell viability counter screen (AID 743074; calls by dose curve;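 further: HEK293 cells carrying ER-alpha-UAS-bla reporter stimulated with 17beta-estradiol; nearly all actives have a fitted effect of over 45% in size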)
[10] = molecular target: Estrogen receptor (Homo sapiens) (UniProt P03372); assay: qHTS assay to identify small molecule agonists of the estrogen receptor alpha (ER-alpha) signaling pathway (AID 743075; calls by dose curve;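 further: HEK293 GripTite cells with ER-alpha and UAS-driven beta-lactamase reporter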)
[11] = molecular target: Estrogen receptor (Homo sapiens) (UniProt P03372); assay: qHTS assay to identify small molecule agonists of the estrogen receptor alpha (ER-alpha) signaling pathway using the BG1 cell line (AID 743079); settings: BG1Luc4E2 cells, ERE-luciferase agonist, 22 h; at 70.3 µM (top of the series); further: nearly all actives have a fitted effect of over 20% in size
[12] = qHTS assay to identify small molecule antagonists of the estrogen receptor alpha (ER-alpha) signaling pathway using the BG1 cell line (AID 743080; calls by dose curve;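 further: BG1 cells stimulated with 17beta-estradiol alongside compound; nearly all actives have a fitted effect of over 25% in size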)
In short: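 After 5 days in phenol-red-free 10% charcoal-stripped FBS medium, BG1-Luc-4E2 cells were seeded, left 24 h at 37 C, co-treated with compounds and 17beta-estradiol for 21.5 h, then assayed for viability and luciferase.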

[13] = qHTS assay to identify small molecule antagonists of the estrogen receptor alpha (ER-alpha) signaling pathway using the BG1 cell line - cell viability counter screen (AID 743081);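 further: compound given together with 17beta-estradiol as the ER stimulus; nearly all actives have a fitted effect of over 45% in size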
Aromatase (Homo sapiens) = Aromatase (Homo sapiens) (UniProt P11511); assay: qHTS assay to identify aromatase inhibitors (AID 743083); further: nearly all actives have a fitted effect of over 55% in size
[14] = qHTS assay to identify aromatase inhibitors - cell viability counter screen (AID 743084);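 further: cells stimulated with testosterone during compound exposure; nearly all actives have a fitted effect of over 55% in size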
[15] = molecular target: Androgen receptor (Homo sapiens) (UniProt P10275); assay: qHTS assay to identify small molecule agonists of the androgen receptor (AR) signaling pathway using the MDA cell line (AID 743040; further: nearly all actives have a fitted effect of over 20% in size)
In short: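 Luciferase agonist assay: 16 h compound exposure at 37C without CO2 in MDA-kb2 AR-luc cells, whose MMTV promoter responds to both AR and GR. Luminescence measured after 30 min room-temperature incubation with ONE-Glo.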

[16] = molecular target: Estrogen receptor (Homo sapiens) (UniProt P03372); assay: qHTS assay to identify small molecule antagonists of the estrogen receptor alpha (ER-alpha) signaling pathway (AID 743069; active means well fitted curve in the direction sought with a large enough effect in the signal ratio in the repeat runs, not every such curve was filed as active; the % refers to the signal ratio)
In short: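 Antagonist mode: compounds in DMSO were co-added with 17beta-estradiol to ER-alpha-bla HEK293 cells (2% charcoal-stripped serum) and left 18 h at 37C. Reporter inhibition was measured as FRET fluorescence after 2 h LiveBLAzer substrate at room temperature.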

[17] = qHTS assay for identifying genotoxic compounds that show differential cytotoxicity against isogenic chicken DT40 cell lines with known DNA damage response pathways - Rev3 mutant cell line (AID 743014); further: nearly all actives have a fitted effect of over 55% in size

Estrogen receptor (Homo sapiens), sequence (P03372 whole entry, looked up): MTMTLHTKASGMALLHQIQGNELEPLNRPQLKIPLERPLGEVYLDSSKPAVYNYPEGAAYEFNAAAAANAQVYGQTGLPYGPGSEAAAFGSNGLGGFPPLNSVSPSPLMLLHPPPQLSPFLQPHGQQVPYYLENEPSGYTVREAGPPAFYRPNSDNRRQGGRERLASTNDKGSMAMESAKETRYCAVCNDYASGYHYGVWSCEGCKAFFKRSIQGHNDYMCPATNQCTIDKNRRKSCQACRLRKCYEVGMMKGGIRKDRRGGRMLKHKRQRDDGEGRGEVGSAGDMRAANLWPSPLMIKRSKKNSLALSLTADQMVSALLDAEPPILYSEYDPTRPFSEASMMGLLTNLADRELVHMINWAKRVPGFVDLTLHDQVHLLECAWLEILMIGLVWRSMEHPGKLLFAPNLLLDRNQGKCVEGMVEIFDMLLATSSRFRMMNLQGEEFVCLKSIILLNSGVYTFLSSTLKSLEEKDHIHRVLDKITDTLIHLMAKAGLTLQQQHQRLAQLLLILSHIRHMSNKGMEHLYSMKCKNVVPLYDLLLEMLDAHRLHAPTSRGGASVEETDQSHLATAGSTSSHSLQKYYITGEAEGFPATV
Aromatase (Homo sapiens), sequence (P11511 whole entry, looked up): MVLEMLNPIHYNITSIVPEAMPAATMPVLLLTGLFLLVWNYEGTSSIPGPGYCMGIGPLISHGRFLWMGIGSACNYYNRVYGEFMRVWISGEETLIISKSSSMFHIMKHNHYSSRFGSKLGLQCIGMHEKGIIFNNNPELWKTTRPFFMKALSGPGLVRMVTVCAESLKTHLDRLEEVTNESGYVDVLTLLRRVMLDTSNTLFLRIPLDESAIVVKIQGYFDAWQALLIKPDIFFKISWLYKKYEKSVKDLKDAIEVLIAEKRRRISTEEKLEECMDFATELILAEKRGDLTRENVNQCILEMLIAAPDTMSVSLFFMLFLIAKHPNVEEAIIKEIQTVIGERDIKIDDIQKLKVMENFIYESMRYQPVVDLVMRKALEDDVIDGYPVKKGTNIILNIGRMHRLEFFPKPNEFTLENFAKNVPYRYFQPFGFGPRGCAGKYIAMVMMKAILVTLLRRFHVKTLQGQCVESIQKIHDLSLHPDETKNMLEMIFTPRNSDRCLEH
Androgen receptor (Homo sapiens), sequence (P10275 whole entry, looked up): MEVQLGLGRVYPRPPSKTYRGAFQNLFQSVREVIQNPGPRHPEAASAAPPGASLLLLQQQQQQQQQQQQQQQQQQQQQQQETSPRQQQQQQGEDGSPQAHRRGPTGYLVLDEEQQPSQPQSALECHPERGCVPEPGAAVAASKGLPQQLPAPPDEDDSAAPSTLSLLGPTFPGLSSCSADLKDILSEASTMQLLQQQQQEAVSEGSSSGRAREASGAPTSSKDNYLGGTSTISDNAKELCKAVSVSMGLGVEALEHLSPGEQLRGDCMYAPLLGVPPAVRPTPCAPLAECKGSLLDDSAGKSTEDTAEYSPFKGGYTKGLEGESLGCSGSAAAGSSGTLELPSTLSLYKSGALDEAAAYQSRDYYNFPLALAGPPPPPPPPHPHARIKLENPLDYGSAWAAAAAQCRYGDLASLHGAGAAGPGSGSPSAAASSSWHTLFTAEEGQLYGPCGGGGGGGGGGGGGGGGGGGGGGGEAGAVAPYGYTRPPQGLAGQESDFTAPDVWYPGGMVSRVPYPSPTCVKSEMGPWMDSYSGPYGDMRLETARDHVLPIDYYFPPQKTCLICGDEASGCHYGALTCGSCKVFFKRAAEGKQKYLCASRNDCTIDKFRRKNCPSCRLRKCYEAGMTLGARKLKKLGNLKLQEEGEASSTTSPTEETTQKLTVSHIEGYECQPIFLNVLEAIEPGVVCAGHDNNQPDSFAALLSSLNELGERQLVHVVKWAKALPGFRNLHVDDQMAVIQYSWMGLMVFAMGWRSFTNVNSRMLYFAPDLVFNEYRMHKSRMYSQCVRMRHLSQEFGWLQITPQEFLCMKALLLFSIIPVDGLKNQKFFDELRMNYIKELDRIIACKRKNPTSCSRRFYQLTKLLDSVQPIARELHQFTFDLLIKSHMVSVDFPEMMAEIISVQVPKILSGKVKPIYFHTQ

## CS(=O)(=O)c1ccc(C(=O)C2C(=O)CCCC2=O)c(Cl)c1COCC(F)(F)F
[1]
  Potency: inactive
[2]
  Potency: inactive
[3]
  Potency: inactive
[4]
  Potency: inactive
[5]
  Potency: inactive
[6]
  Potency: inactive
[7]
  Potency: inactive
[8]
  Potency: inactive
[9]
  Potency: inactive
[10]
  Potency: inactive
[11]
  activation: 14.7%
[12]
  Potency: inactive
[13]
  Potency: inactive
Aromatase (Homo sapiens)
  Potency: inactive
[14]
  Potency: inactive

## [O-][Br+2]([O-])O
[1]
  Potency: inactive
[2]
  Potency: inactive
[3]
  Potency: inactive
[4]
  Potency: inactive
[15]
  outcome: inactive
[6]
  Potency: inactive
[7]
  Potency: inactive
[8]
  Potency: inactive
[16]
  Potency: inactive
[9]
  Potency: inactive
[10]
  Potency: inactive
[11]
  activation: 1.35%
[12]
  Potency: inactive
[13]
  Potency: inactive
Aromatase (Homo sapiens)
  Potency: inactive
[14]
  Potency: inactive

## NC(=O)OCCCc1ccccc1
[1]
  Potency: inactive
[2]
  Potency: 13.3 µM (active)
[3]
  Potency: 29.8 µM (active)
[4]
  Potency: inactive
[5]
  Potency: inactive
[6]
  Potency: inactive
[7]
  Potency: inactive
[8]
  Potency: inactive
[9]
  Potency: inactive
[10]
  Potency: inactive
[11]
  activation: 2.88%
[12]
  Potency: inactive
[13]
  Potency: inactive
Aromatase (Homo sapiens)
  Potency: inactive
[14]
  Potency: inactive

## CC(C)(O)C(Cl)(Cl)Cl
[1]
  Potency: inactive
[2]
  Potency: inactive
[17]
  Potency: inactive
[4]
  Potency: inactive
[5]
  Potency: inactive
[16]
  Potency: inactive
[10]
  Potency: inactive
[11]
  activation: 7.26%
[12]
  Potency: inactive
Aromatase (Homo sapiens)
  Potency: inactive
[14]
  Potency: inactive

## Cc1ccc2c(c1)C1CN(C)CCC1N2 (stereo unspecified)
[1]
  Potency: inactive
[2]
  Potency: inactive
[3]
  Potency: inactive
[4]
  Potency: inactive
[6]
  Potency: inactive
[7]
  Potency: inactive
[8]
  Potency: inactive
[16]
  Potency: inactive
[9]
  Potency: inactive
[10]
  Potency: inactive
[11]
  activation: -4.51%
[12]
  Potency: inactive
[13]
  Potency: inactive
Aromatase (Homo sapiens)
  Potency: inactive
[14]
  Potency: inactive

## C=C(Cl)CCl
[1]
  Potency: inactive
[2]
  Potency: inactive
[3]
  Potency: inactive
[4]
  Potency: inactive
[5]
  Potency: inactive
[7]
  Potency: inactive
[8]
  Potency: inactive
[9]
  Potency: inactive
[10]
  Potency: inactive
[11]
  activation: 0.667%
[12]
  Potency: inactive
[13]
  Potency: inactive
Aromatase (Homo sapiens)
  Potency: inactive
[14]
  Potency: inactive
